Experimental data reported in PubChem BioAssay AID485313 (National Center for Advancing Translational Sciences (NCATS), 2010).
Among all 320,000 compounds or so, about 7,600 (2.4%) were called active. About 3% were inconclusive and are not listed. Shown is part of a subset that was picked to be rich in actives. A number with no mark means an inactive call. The call rests on the fitted dose curve; in most records, active means well fitted activation curve with a large enough effect; inconclusive means small, poorly fitted or top-dose-only effect; inactive means no such curve, though single readings can be large or run the other way.
Potency means the concentration at half of the fitted maximal effect.

Experiment: qHTS Assay for NPC1 Promoter Activators; further: nearly all actives have a fitted effect of over 60% in size; on activation: % of control where 0% means no effect
Conditions: Huh7 NPC1 promoter luciferase reporter, 24 h; series mostly up to 9.22 µM; activation: at the top concentration
Source text: NIH Chemical Genomics Center [NCGC] NIH Molecular Libraries Probe Production centers Network [MLPCN] MLPCN Grant: MH089375-01A1 Assay Submitter (PI): Yiannis A. Ioannou NCGC Assay Overview: Niemann Pick Type C (NPC) is a rare neurodegenerative lipidosis that is characterized by lipid storage in the endosomal/lysosomal system. Treatment modalities for this devastating disease are currently non-existent due to the severe obstacles associated with accessing the central nervous system with proteins or genes. The majority of mutations causing NPC disease are missense mutations that are distributed throughout the length of the NPC1 protein, with the most prevalent being the I1061T allele. Although NPC1 mutant proteins may be functional, they are typically trapped in the ER due to misfolding. […] We have developed and optimized a cell based luciferase reporter assay in 1536 well format for the identification of up-regulators of the mutant NPC1 promoter.
The NPC1 promoter is cloned in front of the luciferase reporter gene, therefore NPC promoter activation results in luciferase expression. Frozen stock of the NPC1 promoter transfected Huh7 cells were obtained from the laboratory of Dr. Yiannis Ioannou (The Mount Sinai School of Medicine, New York, NY). Cells were propagated and maintained at NCGC in medium containing RPMI-1640 supplemented with 10% FBS, 2mM L-glutamine, and 50ug/ml penicillin/streptomycin. Cells were harvested in and plated for assays in OP-MEM I reduced-serum medium supplemented with 10% FBS. The Amplite luciferase reporter gene assay kit was purchased from ABD Bioquest and prepared/stored according to manufacturers recommendations. qHTS Assay Setup: 1.#Dispensed 5ul of Huh7 cells stably expressing NPC1-luciferase at a density of 1500 cells per well 1536-well plates. 2.#Incubate cells at 37C, 5% CO2, and 95% humidity for 2 hours. 3.#Transferred 23nl per well of compound in DMSO solution. 4.#Incubated at 37C, 5% CO2, and 95% humidity for 24 hours. 5.#Dispensed 3ul per well of Amplite reagent(ABD Bioquest) per well. 6.#Incubate at ambient for 10 minutes. 7.#Read using the luminescence protocol on the ViewLux plate reader (Perkin Elmer).
For `CC(NC(=O)CSc1nc2c(cc1C#N)CN(C)CC2)c1ccccc1` (centres undefined), the “activation” value was 0.595%.
With `COc1ccc2nc(C)cc(Nc3cccc(C(=O)O)c3)c2c1` the “activation” value was -5.14%.
For `COc1cccc(NC(=O)COC(=O)/C=C/c2ccco2)c1`, the “activation” value was 1.54%.
With `O=C(c1ccc(Cl)nc1)N1CCN(S(=O)(=O)c2ccc3c(c2)OCCO3)CC1` the “activation” value was -8.95%.
In the case of `CSc1nnc2ccc(-c3ccc(C)cc3)nn12`, the “activation” value is reported as -3.85%.
For `O=c1oc2ccc(C#CC3(O)CCCCC3)cc2cc1-n1cc(-c2ccsc2)nn1`, the “activation” value was 0.191%.
With `COc1ccc(CSc2nnnn2-c2ccc(O)cc2)cc1F` the “activation” value was -1.66%.
For `Cc1ccc(-n2c(SCC(=O)N3CCC(C(=O)O)CC3)nc3ccccc3c2=O)cc1C`, the Potency was 3550 nM (active).
For `CCOc1ccc(NC(=O)CN(C)C(=O)CCSc2ccc(F)cc2)cc1OCC`, the “activation” value was 2.17%.
In the case of `Cc1ccccc1CSCC(=O)NC(=O)NC(C)(C)C`, the “activation” value is reported as -3.16%.
In the case of `CN(C)CCCN(C(=O)c1ccc(S(=O)(=O)N2CCCCCC2)cc1)c1nc2ccc(Br)cc2s1`, the “activation” value is reported as -4.3%.
With `CC(C)CNS(=O)(=O)c1ccc(C(=O)Nc2ccc3c(c2)OCO3)cc1` the “activation” value was -9.44%.
In the case of `C=CCSc1nnc(NC(=O)c2ccc(NC(C)=O)cc2)s1`, the “activation” value is reported as 20.1%.
For `O=C(C1Cc2ccccc2CN1C(=O)c1ccco1)N1CCN(c2ccccc2)CC1` (centres undefined), the “activation” value was -0.773%.
In the case of `COc1c(Cl)cc(C(=O)Nc2ccc(Cl)cn2)cc1Cl`, the “activation” value is reported as 25.4%.
In the case of `COc1ccc(S(=O)(=O)Nc2ccc3cn[nH]c3c2)cc1[N+](=O)[O-]`, the “activation” value is reported as 1.87%.
In the case of `O=C(Nc1ccccc1Cl)O/N=C(/c1ccccc1)c1ccccn1`, the “activation” value is reported as 1.22%.
For `CC(NCc1ccccc1OC1CCCC1)c1ccccc1` (centres undefined), the “activation” value was -1.56%.
With `Cc1ccsc1C(=O)N/N=C/c1ccc([N+](=O)[O-])cc1` the Potency was 3980 nM (active).
With `O=C(Nc1ccccc1F)c1ccc(S(=O)(=O)N2CCCCCC2)cc1` the “activation” value was 13%.
In the case of `COc1cccc(-c2ccc3c(c2)S(=O)(=O)c2cccc(C(=O)O)c2C3=O)c1OC`, the “activation” value is reported as -0.373%.
In the case of `Brc1ccc(-c2csc(N/N=C/c3ccc4c(c3)OCO4)n2)cc1`, the “activation” value is reported as 6.54%.
In the case of `O=C(CN1CCN(c2ccccn2)CC1)N1CCc2ccccc21`, the “activation” value is reported as -0.609%.
For `O=C1C=C(c2cccc(Br)c2)C[C@@H](c2ccc(F)cc2)C1`, the “activation” value was -2.81%.
In the case of `O=C(C1CCC1)N1CCN(S(=O)(=O)c2ccc([N+](=O)[O-])cc2)CC1`, the “activation” value is reported as -0.512%.
With `CN(C)/C=C/C(=O)c1ccccc1F` the “activation” value was 0.124%.
With `O=C(CN1C(=O)CCS(=O)(=O)c2ccccc21)NCc1ccc(F)cc1` the “activation” value was 9.64%.
With `COc1ccc(-c2noc(-c3ccc(C)cc3)n2)cc1` the Potency was 2000 nM (active).
With `Clc1ccc2nc(CSc3ccccc3)cn2c1` the Potency was 501 nM (active).
With `CCCCN(C(=O)c1ccc2ccccc2c1)c1c(N)n(CCCC)c(=O)[nH]c1=O` the “activation” value was 0.824%.
With `O=C(c1ccc(F)cc1)n1c(=S)nc2ccccn21` the Potency was 355 nM (active).
For `O=C(CN1CCc2ccccc2C1)Nc1cccc(S(=O)(=O)N2CCOCC2)c1`, the “activation” value was -0.546%.
In the case of `CCN(CC(=O)Nc1ccc(OC)cc1)C(=O)c1ccc(=O)n(Cc2ccccc2)n1`, the “activation” value is reported as -0.115%.
With `CS(=O)(=O)N1CCN(C(=O)Cc2ccccc2)CC1` the “activation” value was -1.21%.
In the case of `COc1ccc(-c2nc(-c3ccccc3)no2)c(OC)c1`, the Potency is reported as 3550 nM (active).
For `O=C(NCc1cccnc1)c1cn(-c2ccccc2)nc1-c1cccs1`, the “activation” value was 15.3%.
For `NC(=O)NC(CC(=O)NNC(=O)c1ccccn1)c1ccc(Cl)cc1` (centres undefined), the “activation” value was -0.18%.
For `Cc1ccc(C(=O)OCC(=O)Nc2ccc(Cl)cn2)cc1S(=O)(=O)N1CCOCC1`, the “activation” value was -2.74%.
With `Cn1nc(-c2ccccc2)c(-c2nc(-c3ccc(Cl)cc3)no2)c1Cl` the “activation” value was -7.55%.
With `CCc1ccc(C(=O)N2CCN(S(=O)(=O)c3sc(C(=O)O)c(C)c3C(=O)O)CC2)cc1` the “activation” value was -3.15%.
In the case of `CCOc1ccc(S(=O)(=O)N(CC(=O)NCC(F)(F)F)Cc2ccco2)cc1`, the “activation” value is reported as -0.109%.
For `CN1CCC(N(C)S(=O)(=O)c2ccc(NC(=O)c3cccc(C#N)c3)cc2)CC1`, the “activation” value was -0.133%.
With `CC(C)Cn1c(N)c(C(=O)COC(=O)C2CCCN2C(=O)c2cccs2)c(=O)n(C)c1=O` (centres undefined) the “activation” value was -5.84%.
In the case of `O=C(NCCOc1ccccc1)c1ccccc1`, the Potency is reported as 631 nM (active).
With `O=C(O)c1cccc(N=NN2CCCCCC2)c1` the Potency was 100 nM (active).
In the case of `COc1ccccc1-c1nn(Cc2ccccc2)cc1C(=O)N1CCN(c2ncccn2)CC1`, the “activation” value is reported as -11.7%.
In the case of `Cn1c(=NC(=O)c2ccco2)sc2cccc(F)c21`, the Potency is reported as 2510 nM (active).
For `O=c1[nH]c2cccnc2n1-c1ccc([N+](=O)[O-])cc1`, the “activation” value was 2.63%.
In the case of `Cc1ccc(/C(N)=N/OC(=O)COc2ccc(Cl)c(C)c2)cc1`, the “activation” value is reported as -3.15%.
In the case of `COc1ccc(Cl)cc1NC(=O)COc1ccc2c(c1)OCO2`, the “activation” value is reported as -1.02%.
With `N/C(=N\OC(=O)Cc1ccc([N+](=O)[O-])cc1)c1ccccn1` the “activation” value was 21.7%.
For `CC(NC(=O)Nc1ccc2c(c1)OCO2)c1ccncc1` (centres undefined), the “activation” value was 0.67%.
In the case of `Cc1ccc(-c2nc(-c3ccncc3)no2)c(C)c1`, the Potency is reported as 3160 nM (active).
In the case of `O=C(Nc1cccc(NC(=O)c2cccc(F)c2)c1)c1ccccc1`, the “activation” value is reported as -0.197%.
In the case of `Cc1nn2c(=O)cc(COC(=O)c3ccc(NC(=O)C(C)(C)C)cc3)nc2s1`, the “activation” value is reported as -1.52%.
With `O=C(Nc1ccc([N+](=O)[O-])cc1)OCCc1ccccn1` the Potency was 3550 nM (active).
In the case of `CC(C)c1ccc(NC(=O)Cn2ncc3ccccc32)cc1`, the Potency is reported as 891 nM (active).
For `O=C(Nc1ccccn1)C1CCN(S(=O)(=O)c2ccc3c(c2)OCCO3)CC1`, the “activation” value was 14.3%.
With `Nc1nc(SCC(=O)Nc2ccc(Cl)c([N+](=O)[O-])c2)n[nH]1` the “activation” value was -0.898%.
With `NC(=O)Cc1ccc2c(c1)[nH]c1ccccc12` the “activation” value was 0.862%.
In the case of `O=C(Nc1ccccc1N1CCCCC1)c1ccc2nccnc2c1`, the “activation” value is reported as -2.42%.
For `Cc1ccc(C(=O)NCC(c2cccs2)N(C)C)cc1S(=O)(=O)N1CCOCC1` (centres undefined), the “activation” value was 3.21%.
For `O=C1c2ccccc2C(=O)N1Cc1cc(-c2ccccc2Cl)no1`, the “activation” value was -3.22%.
In the case of `Cc1ccc(OCCCC(=O)Nc2ccc3c(c2)OCCO3)cc1`, the “activation” value is reported as -3.68%.
